Among the data in ChEMBL document CHEMBL3988442, “University of Dundee, Small-Polar-MMV Screening Library” (2021) are Percent Effect values, retold here.

What all share (parameters): scale not given: direction of the effect not stated beside the values
The target of experiment [1] is Protein translocase subunit SecA (Escherichia coli (strain K12)) (UniProt P10408). Kind of experiment: Assay to Identify E. coli SecA ATPase Inhibitors. The format is functional. Particulars: 30 µM.
Experiment [2] concerns the target T1, Ubiquitin-activating enzyme e1, putative (Leishmania donovani (strain BPK282A1)) (UniProt E9BSI1).
T1 sequence (whole entry): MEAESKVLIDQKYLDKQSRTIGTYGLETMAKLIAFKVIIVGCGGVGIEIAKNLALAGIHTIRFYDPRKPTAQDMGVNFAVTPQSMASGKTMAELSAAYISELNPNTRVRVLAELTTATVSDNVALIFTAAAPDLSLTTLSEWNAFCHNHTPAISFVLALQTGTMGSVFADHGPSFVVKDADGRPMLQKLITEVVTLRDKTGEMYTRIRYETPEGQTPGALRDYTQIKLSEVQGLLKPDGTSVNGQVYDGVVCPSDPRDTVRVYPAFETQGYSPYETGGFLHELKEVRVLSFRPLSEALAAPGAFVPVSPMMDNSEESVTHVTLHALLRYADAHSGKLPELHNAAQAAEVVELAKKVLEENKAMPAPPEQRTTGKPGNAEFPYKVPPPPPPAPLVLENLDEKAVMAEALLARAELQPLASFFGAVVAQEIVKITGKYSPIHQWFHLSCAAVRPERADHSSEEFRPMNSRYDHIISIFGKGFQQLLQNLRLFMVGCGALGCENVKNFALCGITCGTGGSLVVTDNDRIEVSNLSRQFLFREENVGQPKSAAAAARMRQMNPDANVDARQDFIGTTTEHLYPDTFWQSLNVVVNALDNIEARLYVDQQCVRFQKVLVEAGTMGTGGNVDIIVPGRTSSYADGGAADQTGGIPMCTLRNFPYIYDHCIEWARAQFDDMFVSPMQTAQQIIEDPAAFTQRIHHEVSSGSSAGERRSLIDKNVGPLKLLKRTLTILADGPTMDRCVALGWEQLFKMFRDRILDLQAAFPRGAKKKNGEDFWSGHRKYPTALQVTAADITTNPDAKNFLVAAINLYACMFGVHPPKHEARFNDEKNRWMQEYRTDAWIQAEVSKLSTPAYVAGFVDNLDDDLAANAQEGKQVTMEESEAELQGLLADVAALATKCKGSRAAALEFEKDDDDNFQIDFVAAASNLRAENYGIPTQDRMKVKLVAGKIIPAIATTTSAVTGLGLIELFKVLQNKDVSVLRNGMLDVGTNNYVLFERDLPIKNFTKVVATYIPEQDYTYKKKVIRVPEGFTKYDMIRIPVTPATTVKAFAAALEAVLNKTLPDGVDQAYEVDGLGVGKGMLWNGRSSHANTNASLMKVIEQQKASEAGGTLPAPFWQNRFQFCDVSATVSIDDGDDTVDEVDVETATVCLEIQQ
The experiment can be described thus: Leishmania donovani Ubiquitin Activating Enzyme (LdE1). Particulars: 30 µM. The format is functional.

Experiment [3] concerns the target AMP-activated protein kinase, AMPK (Homo sapiens) (UniProt P54646+O43741+P54619+Q9UGJ0+Q9Y478+Q13131+Q9UGI9). Kind of experiment: AMP-dependent Kinase enzyme assay. An in vitro enzyme assay that detects ADP turnover that is directly proportional to AMPK activity. This uses naive AMPK that is activated during the assay with MK-8722. The format is functional. The settings on record: 30 µM.

In experiment [4] the target is Sialic acid-binding Ig-like lectin 9 (Homo sapiens) (UniProt Q9Y336). The experiment can be described thus: Hs-Siglec9 ALPHAscreen SOP 20170721. Particulars: 10 µM. Background: Alpha assays give light when donor and acceptor beads are brought close together.
The test system of another experiment is Trypanosoma cruzi. The experiment can be described thus: Trypanosoma cruzi phosphomannomutase and mannose-1-phosphate guanylyltransferase assay. The format is functional. Particulars: 10 µM.
The target in experiment [5] is T2, Arginase-2, mitochondrial (Homo sapiens) (UniProt P78540).
T2 sequence (whole entry): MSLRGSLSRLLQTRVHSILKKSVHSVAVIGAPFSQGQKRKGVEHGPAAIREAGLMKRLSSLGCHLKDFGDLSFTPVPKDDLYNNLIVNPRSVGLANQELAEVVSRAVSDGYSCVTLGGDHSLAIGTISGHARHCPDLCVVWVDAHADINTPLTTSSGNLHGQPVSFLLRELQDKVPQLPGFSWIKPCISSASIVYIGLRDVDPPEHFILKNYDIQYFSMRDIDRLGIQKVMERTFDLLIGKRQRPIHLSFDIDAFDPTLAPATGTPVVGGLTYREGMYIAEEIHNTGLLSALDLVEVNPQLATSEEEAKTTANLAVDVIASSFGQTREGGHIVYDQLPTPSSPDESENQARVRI
The experiment can be described thus: in vitro enzyme assay to detect the production of urea directly proportional to the activity of Arginase II. Also: in the data most compounds retested in dose-response had high values. Particulars: 33.3 µM. It counts as functional.

Experiment [6] concerns the target T3, Proteasome subunit beta (Trypanosoma cruzi) (UniProt O96673).
T3 sequence (whole entry): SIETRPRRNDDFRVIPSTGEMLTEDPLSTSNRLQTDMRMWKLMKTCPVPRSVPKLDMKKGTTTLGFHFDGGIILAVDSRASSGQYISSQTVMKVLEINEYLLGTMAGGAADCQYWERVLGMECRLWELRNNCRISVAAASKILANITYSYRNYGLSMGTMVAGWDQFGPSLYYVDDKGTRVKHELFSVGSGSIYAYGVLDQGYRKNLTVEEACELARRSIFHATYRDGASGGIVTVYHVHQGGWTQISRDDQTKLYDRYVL
Kind of experiment: Trypanosoma cruzi proteasome chymotrypsin-like activity (TcProtChymo) assay. Also: in the data most compounds retested in dose-response had high values. Particulars: 9.37 µM. It counts as functional.

The species entered for another experiment is Homo sapiens. Kind of experiment: To identify inhibition of the IFN signalling (Jak-Stat) pathway via expression of an eGFP reporter gene under the control of an IFN-stimulated response element (ISRE) containing MxA promoter. It counts as functional. The settings on record: 30 µM.
The target in experiment [7] is T4, Tyrosyl-tRNA synthetase, putative (Trypanosoma cruzi (strain CL Brener)) (UniProt Q4DSP6).
T4 sequence (whole entry): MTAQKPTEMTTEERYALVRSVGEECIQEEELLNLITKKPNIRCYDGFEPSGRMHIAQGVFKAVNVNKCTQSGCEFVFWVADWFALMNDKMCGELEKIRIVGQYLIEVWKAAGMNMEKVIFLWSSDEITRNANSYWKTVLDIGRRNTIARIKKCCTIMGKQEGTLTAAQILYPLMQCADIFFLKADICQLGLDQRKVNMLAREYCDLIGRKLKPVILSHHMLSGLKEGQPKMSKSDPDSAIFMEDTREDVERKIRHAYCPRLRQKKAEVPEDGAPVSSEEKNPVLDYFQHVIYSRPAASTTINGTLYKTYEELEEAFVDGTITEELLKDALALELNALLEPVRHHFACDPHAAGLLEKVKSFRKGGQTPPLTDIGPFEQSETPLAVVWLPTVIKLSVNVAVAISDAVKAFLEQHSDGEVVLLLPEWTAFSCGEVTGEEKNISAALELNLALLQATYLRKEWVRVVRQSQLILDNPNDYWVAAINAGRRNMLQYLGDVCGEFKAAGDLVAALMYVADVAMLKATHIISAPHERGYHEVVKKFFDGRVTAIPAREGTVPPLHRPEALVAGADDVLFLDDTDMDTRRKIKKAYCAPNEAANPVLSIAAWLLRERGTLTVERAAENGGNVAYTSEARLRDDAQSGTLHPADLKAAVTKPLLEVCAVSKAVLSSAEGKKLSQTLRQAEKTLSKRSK
Kind of experiment: Trypanosoma cruzi tyrosyl tRNA synthetase (TcYRS) _High Tyrosine SOP. Also: in the data most compounds retested in dose-response had high values. Particulars: 30 µM. The format is functional.

Experiment [8] addresses T4, Tyrosyl-tRNA synthetase, putative (Trypanosoma cruzi (strain CL Brener)). The experiment can be described thus: Trypanosoma cruzi tyrosyl tRNA synthetase (TcYRS) SOP. The format is functional. Particulars: 30 µM.
For experiment [9], the target named is Chromo domain-containing protein 1 (Saccharomyces cerevisiae (strain ATCC 204508 / S288c) (Baker's yeast)) (UniProt P32657). Kind of experiment: ScCHD-1 Enzyme Inhibition Assay. Also: in the data most compounds retested in dose-response had high values. The format is functional. The settings on record: 30 µM.

The structures appear in SMILES notation. For some of these results: Entries with a potency or affinity are not part of this list.

Chain of Sialic acid-binding Ig-like lectin 9 (Homo sapiens) (Q9Y336 whole entry): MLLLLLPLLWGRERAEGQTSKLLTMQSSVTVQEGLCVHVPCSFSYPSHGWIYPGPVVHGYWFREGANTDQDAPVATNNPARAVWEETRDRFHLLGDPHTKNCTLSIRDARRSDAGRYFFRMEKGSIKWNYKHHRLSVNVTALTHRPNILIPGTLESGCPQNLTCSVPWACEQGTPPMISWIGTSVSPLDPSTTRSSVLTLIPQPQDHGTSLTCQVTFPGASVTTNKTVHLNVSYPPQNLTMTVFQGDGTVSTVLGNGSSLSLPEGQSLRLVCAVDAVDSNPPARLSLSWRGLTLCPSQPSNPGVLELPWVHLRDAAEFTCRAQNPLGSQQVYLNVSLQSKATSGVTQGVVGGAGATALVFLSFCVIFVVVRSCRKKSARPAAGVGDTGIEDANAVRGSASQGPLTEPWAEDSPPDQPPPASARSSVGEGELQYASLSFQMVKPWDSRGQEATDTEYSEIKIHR
Chain of Chromo domain-containing protein 1 (Saccharomyces cerevisiae (strain ATCC 204508 / S288c) (Baker's yeast)) (P32657 whole entry, the tested form may be a part): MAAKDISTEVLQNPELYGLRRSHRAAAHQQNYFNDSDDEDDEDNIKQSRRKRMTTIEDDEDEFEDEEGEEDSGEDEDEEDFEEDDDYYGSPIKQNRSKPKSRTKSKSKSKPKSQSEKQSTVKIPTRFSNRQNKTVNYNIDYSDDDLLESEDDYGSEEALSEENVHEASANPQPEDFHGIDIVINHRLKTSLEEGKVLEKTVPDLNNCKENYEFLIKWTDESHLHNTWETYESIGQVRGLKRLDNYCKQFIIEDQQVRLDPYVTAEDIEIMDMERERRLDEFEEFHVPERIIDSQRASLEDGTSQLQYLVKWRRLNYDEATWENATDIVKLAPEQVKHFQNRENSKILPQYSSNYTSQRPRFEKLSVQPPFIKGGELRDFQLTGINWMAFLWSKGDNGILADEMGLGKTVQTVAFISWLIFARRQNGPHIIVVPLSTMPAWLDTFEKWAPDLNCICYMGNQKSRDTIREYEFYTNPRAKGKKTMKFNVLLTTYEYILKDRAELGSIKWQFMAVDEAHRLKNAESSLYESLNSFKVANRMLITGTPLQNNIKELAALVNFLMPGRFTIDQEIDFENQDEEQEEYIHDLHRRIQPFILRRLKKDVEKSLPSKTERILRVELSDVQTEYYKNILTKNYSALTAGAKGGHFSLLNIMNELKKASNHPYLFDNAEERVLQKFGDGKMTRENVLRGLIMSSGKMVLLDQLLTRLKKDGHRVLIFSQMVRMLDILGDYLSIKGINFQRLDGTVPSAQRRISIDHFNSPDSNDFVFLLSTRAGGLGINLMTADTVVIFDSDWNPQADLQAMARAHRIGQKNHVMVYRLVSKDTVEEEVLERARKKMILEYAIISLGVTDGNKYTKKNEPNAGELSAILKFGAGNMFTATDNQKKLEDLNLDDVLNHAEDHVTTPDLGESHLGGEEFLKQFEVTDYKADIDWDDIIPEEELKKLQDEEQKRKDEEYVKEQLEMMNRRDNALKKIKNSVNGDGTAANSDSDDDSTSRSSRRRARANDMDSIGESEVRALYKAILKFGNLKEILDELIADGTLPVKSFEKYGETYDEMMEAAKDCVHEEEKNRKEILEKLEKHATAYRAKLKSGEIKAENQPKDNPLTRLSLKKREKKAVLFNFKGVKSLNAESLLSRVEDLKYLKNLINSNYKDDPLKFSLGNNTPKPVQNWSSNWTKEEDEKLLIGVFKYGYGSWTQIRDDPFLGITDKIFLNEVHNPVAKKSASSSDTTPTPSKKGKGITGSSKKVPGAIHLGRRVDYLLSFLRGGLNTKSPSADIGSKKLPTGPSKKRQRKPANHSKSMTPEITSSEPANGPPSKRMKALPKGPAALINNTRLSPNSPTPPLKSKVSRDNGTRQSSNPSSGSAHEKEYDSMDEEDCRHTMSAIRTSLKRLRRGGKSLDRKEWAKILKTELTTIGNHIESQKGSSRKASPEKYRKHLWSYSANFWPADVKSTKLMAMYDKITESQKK
Chain of Protein translocase subunit SecA (Escherichia coli (strain K12)) (P10408 whole entry): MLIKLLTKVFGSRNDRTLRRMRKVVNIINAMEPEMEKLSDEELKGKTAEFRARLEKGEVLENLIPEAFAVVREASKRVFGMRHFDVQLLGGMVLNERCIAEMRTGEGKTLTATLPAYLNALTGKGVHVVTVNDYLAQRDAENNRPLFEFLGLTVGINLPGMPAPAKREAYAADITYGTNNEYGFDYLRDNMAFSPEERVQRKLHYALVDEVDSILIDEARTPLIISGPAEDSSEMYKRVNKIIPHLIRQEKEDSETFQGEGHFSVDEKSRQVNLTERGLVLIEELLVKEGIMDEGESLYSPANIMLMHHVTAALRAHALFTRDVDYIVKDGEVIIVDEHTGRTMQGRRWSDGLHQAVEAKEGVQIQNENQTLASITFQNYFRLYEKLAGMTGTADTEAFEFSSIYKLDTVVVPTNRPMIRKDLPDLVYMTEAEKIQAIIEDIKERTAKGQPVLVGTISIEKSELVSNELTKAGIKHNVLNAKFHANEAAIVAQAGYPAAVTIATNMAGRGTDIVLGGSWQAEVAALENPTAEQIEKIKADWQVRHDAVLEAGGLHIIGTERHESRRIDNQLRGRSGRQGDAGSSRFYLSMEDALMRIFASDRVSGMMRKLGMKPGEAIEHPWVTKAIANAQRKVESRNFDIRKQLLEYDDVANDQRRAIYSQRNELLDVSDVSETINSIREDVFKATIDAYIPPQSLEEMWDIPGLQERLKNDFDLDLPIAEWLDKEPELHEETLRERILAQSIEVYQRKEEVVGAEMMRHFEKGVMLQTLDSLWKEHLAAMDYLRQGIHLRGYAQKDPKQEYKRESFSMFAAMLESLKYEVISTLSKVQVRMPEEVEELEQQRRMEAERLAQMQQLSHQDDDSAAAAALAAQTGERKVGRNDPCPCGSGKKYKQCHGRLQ

In the case of `CCNC(c1ccc(OC)cc1)c1cccnc1` (stereo unspecified), the Percent Effect in experiment [1] is -5.06%; in [2] it was -1.27%; in experiment [3], 5.52%; in [4], 9.44%; in the experiment with Trypanosoma cruzi, -1.74%; in experiment [5], -0.645%. The Percent Effect in experiment [6] is 3.94%; in the experiment filed under Homo sapiens, 6.89%; in [7], 1.04%; in [8] it was 5.06%; in [9], -10.2%.

Consider `COCC1c2nnn(CC3CC3)c2CCN1C(=O)c1ccnnc1` (stereo unspecified), for which the Percent Effect is -5.05% in experiment [1]; 21.6% in [2]; -7.32% in [3]; 32.8% in experiment [4]; 3.81% in the experiment with Trypanosoma cruzi; 3.23% in [5]. For the same compound, the Percent Effect in [6] was 3.86%; in the experiment filed under Homo sapiens it was -2.31%; in experiment [7] it was 6.45%; in [8] it was 13.6%; in [9] it was -10.1%.

As to `CCc1nc2n(n1)CC(NCC(=O)Nc1ccc(Cl)cn1)CC2` (stereo unspecified), the Percent Effect in experiment [1] is -0.524%; in experiment [2] it was 10.1%; in experiment [3], -6.65%; in experiment [4] it was -1.69%; in the experiment with Trypanosoma cruzi, -7.65%; in [5], 3.04%. Also, the Percent Effect is 5.82% in [6]; 12.9% in the experiment listed under Homo sapiens; 0.493% in experiment [7]; 3.8% in experiment [8]; -7.63% in experiment [9].

For the compound `O=C(NC1CC1)[C@@H]1CCO[C@@H]2CCN(C3CCOCC3)C[C@H]21`, the Percent Effect was -7.35% in [1]; 2.6% in [2]; 3.75% in experiment [3]; 6.23% in [4]; 4.62% with Trypanosoma cruzi; 5.52% in experiment [5]. For the same compound, the Percent Effect is 8.49% in [6]; -3.98% in the experiment listed under Homo sapiens; 6.45% in experiment [7]; 13.6% in experiment [8]; 0.47% in [9].

For `O=c1cc2c(nn1CN1CCOCC1)CCC2`, the Percent Effect was -2.09% in experiment [1]; 14.7% in experiment [2]; -2.08% in experiment [3]; -0.0396% in experiment [4]; -0.786% in the experiment on Trypanosoma cruzi; -6.87% in experiment [5]. For the same compound, the Percent Effect in [6] was 11.3%; in the experiment filed under Homo sapiens it was 14.3%; in [7], 6.35%; in [8], 15.4%; in experiment [9], -8.17%.

For `c1cnn(CC2CCCN2c2ncnc3ccsc23)c1` (stereo unspecified), the Percent Effect in experiment [1] is -0.167%; in [2], 13.5%; in [3] it was 3.45%; in experiment [4] it was -4.74%; in the experiment with Trypanosoma cruzi it was -8.08%; in experiment [5], 6.84%. Besides, the Percent Effect was 8.8% in experiment [6]; 53.8% in the experiment filed under Homo sapiens; 7.92% in [7]; 18.3% in experiment [8]; -4.66% in [9].

As to `O=C(c1cscn1)N1C[C@@H]2[C@@H](C1)OCC(=O)N2CC1CCCC1`, the Percent Effect in experiment [1] was -1.51%; in [2] it was -54.5%; in experiment [3], 1.15%; in [4] it was 6.36%; in the experiment on Trypanosoma cruzi it was -5.01%; in [5], -8.28%. Besides, the Percent Effect was 16.5% in experiment [6]; 0.71% in the experiment listed under Homo sapiens; -87.1% in [7]; -147% in experiment [8]; -3.29% in experiment [9].

As for `c1cc(CN2CCCC(c3noc(C4CC4)n3)C2)no1` (stereo unspecified), the Percent Effect in [1] is 0.187%; in experiment [2], -5.41%; in [3], -9.37%; in experiment [4], 9.04%; in the experiment with Trypanosoma cruzi, 4.25%; in experiment [5], -6.41%. In addition, the Percent Effect is 4.32% in experiment [6]; 20.7% in the experiment filed under Homo sapiens; 3.45% in [7]; 6.17% in [8]; -4.15% in experiment [9].

With `NS(=O)(=O)CCNC(=O)c1ccc(-c2ccc(F)cc2)cc1F`, the Percent Effect in experiment [1] was -4.5%; in [2], 5.2%; in experiment [3], 1.86%; in experiment [4], 3.08%; in the experiment with Trypanosoma cruzi, -1.08%; in [5], 8.28%. For the same compound, the Percent Effect is 24.5% in experiment [6]; 19.2% in the experiment listed under Homo sapiens; -10.8% in experiment [7]; 1.24% in [8]; -1.11% in [9].

For `COCCN(C)C[C@@H]1CN(C(=O)c2ccoc2)C[C@@H]1CO`, the Percent Effect is -3.19% in experiment [1]; 2.7% in [2]; -0.15% in experiment [3]; 1.89% in experiment [4]; 6.56% in the experiment with Trypanosoma cruzi; -1.43% in [5]. Also, the Percent Effect was 5.34% in experiment [6]; 4.14% in the experiment filed under Homo sapiens; 6.88% in experiment [7]; 9.76% in experiment [8]; -2.44% in experiment [9].

Turning to `CC(C)c1nc(CN2CCN(CC3CCCO3)CC2)cs1` (stereo unspecified), the Percent Effect in experiment [1] is 1.19%; in experiment [2], 10.4%; in experiment [3] it was -7.85%; in [4], -14%; in the experiment with Trypanosoma cruzi, -1.47%; in [5] it was 6.95%. Moreover, the Percent Effect in [6] was 14.8%; in the experiment listed under Homo sapiens it was 17.1%; in [7], 4.76%; in [8] it was 9.41%; in experiment [9] it was -15.6%.
